Measured values as given in PubChem BioAssay (Tox21).
Inconclusive results are not listed. Activity calls are given as the source filed them. Unless noted, calls come from the whole dose curve.

How the values were obtained:
[1] = Nuclear factor erythroid 2-related factor 2/antioxidant responsive element (Nrf2/ARE) small molecule agonists: qHTS cell viability counter screen in human keratinocytes (AID 1919968; active = well fitted curve in the direction sought with a large enough effect in the repeat runs; an effect the other way counts as inactive or inconclusive; note: nearly all actives have a fitted effect of over 55% in size; note: potency is the fitted concentration of half-maximal effect)
Outline: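 In human HaCaT keratinocytes stably expressing an ARE-driven luciferase, compound exposure lasted 23 h at 37 C under 5% CO2. Viable cells are quantified with a protease-based fluorogenic reagent (CellTiter-Fluor) read 1 h after addition.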

[2] = target: KiSS-1 receptor (Homo sapiens) (UniProt Q969F8); test: Human kisspeptin (KISS1R) small molecule agonists, calcium flux assay in KISS1R-HEK293 cells (AID 1920064; active = well fitted curve in the direction sought with a large enough effect in the repeat runs; an effect the other way counts as inactive or inconclusive)
Outline: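 Concentration-response testing used 15 concentrations in triplicate on human KISS1R-expressing HEK293 cells. Calcium-dependent fluorescence (Ex/Em 480/540) was followed kinetically for 3 min after compound transfer.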

[3] = G protein-coupled receptor (GPCR) small molecule agonists, calcium flux assay: HEK293 wild type cell line counter screen (AID 1920065)
Outline: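 Fluorescence intensity signals activation. After overnight (18 h) culture and a 1 h calcium dye load at 37 C, compounds are added by pin tool and the plate read at 480/540 nm for 3 min in 1 s steps.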

[4] = p53 small molecule agonists, cell-based qHTS assay with human liver microsomes (AID 1963577);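 note: p53 response element beta-lactamase reporter cells with liver microsomes plus NADPH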
Outline: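 Reporter activation was measured by LiveBLAzer fluorescence intensity in p53RE-bla cells, which had been exposed to compounds for 16 h at 37 C alongside 0.5 mg/mL human liver microsomes and 0.5 mg/mL NADPH (final concentrations).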

[5] = p53 small molecule agonists, cell-based qHTS assay with rat liver microsomes (AID 1963578)
Outline: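 Compound in DMSO added to p53RE-bla cells 5 h post-plating; rat microsomes/NADPH 0.5 mg/mL final; 16 h, 37 C; LiveBLAzer 2 h RT.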

[6] = p53 small molecule agonists, cell-based qHTS assay with human liver microsomes: qHTS cell viability counter screen (AID 1963579); note: nearly all actives have a fitted effect of over 45% in size
Outline: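 HLM-supplemented (0.5 mg/mL final) and NADPH-supplemented (0.5 mg/mL final) p53RE-bla cultures, 4,000 cells per well, were dosed with compounds in DMSO for 16 h at 37 C; luminescent ATP detection (CellTiter-Glo, 30 min, room temperature) quantified surviving cells.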

[7] = p53 small molecule agonists, cell-based qHTS assay with rat liver microsomes: qHTS cell viability counter screen (AID 1963580); note: nearly all actives have a fitted effect of over 45% in size
Outline: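 Luminescent ATP readout (CellTiter-Glo, 30 min at room temperature) reports viability of p53RE-bla HCT-116 cells after 16 h at 37 C with test compounds under metabolic activation by rat liver microsomes and NADPH at 0.5 mg/mL final each.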

[8] = p53 small molecule agonists, cell-based qHTS assay: qHTS cell viability counter screen (AID 1963581); note: nearly all actives have a fitted effect of over 45% in size
Outline: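 Luminescence from CellTiter-Glo, reflecting ATP content, serves as the cytotoxicity measure; it is taken after the 2 h reporter substrate step in HCT-116 p53RE-bla cells dosed for 16 h at 37 C.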

[9] = p53 small molecule agonists, cell-based qHTS assay (AID 1963582; active = well fitted activation curve with a large enough effect in the signal ratio in the repeat runs, not every such curve was filed as active; the % refers to the signal ratio)
Outline: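 After plating, p53RE-bla cells sat 5 h in the incubator; compounds or DMSO vehicle were pinned in; a 16 h incubation at 37 C followed; FRET substrate was added and, 2 h later at RT, fluorescence was measured.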

[10] = target: 5-hydroxytryptamine receptor 2A (Homo sapiens) (UniProt P28223); test: 5-hydroxytryptamine receptor 2A (HTR2A) small molecule antagonists, cell-based qHTS assay (AID 1963586); note: nearly all actives have a fitted effect of over 45% in size; note: potency is the fitted concentration of half-maximal effect
Outline: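 CHO cells stably expressing human HTR2A were plated for 18 h at 37 C, then loaded with calcium dye for 1 h. Compounds were preincubated 5 min at room temperature before DOI (4 nM solution) was added. Kinetic fluorescence was read for 3 min.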

[11] = target: 5-hydroxytryptamine receptor 2A (Homo sapiens) (UniProt P28223); test: 5-hydroxytryptamine receptor 2A (HTR2A) small molecule agonists, cell-based qHTS assay (AID 1963587); note: nearly all actives have a fitted effect of over 30% in size; note: potency is the fitted concentration of half-maximal effect
Outline: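 HTR2A-CHO cells, plated 18 h at 37 C/5% CO2, dye-loaded 1 h at 37 C; compounds in DMSO added by pin tool (agonist mode). Intracellular calcium flux read as kinetic fluorescence on FDSS over 2 min at 1 s intervals.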

[12] = target: Muscarinic acetylcholine receptor M1 (Homo sapiens) (UniProt P11229); test: Cholinergic receptor muscarinic 1 (CHRM1) small molecule antagonists, cell-based qHTS assay (AID 1963588); note: nearly all actives have a fitted effect of over 40% in size; note: potency is the fitted concentration of half-maximal effect
Outline: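 Compounds were tested at 15 concentrations in three independent runs. Dye-loaded CHRM1-CHO cells were exposed 5 min at room temperature before stimulation by acetylcholine added at 50nM. Intracellular calcium was read kinetically on FDSS for 3 min.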

[13] = target: Muscarinic acetylcholine receptor M1 (Homo sapiens) (UniProt P11229); test: Cholinergic receptor muscarinic 1 (CHRM1) small molecule agonists, cell-based qHTS assay (AID 1963589); note: nearly all actives have a fitted effect of over 35% in size
Outline: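 Fluorescent calcium dye reports M1 activation in stably transfected CHO cells. Compounds, 15 concentrations, added after 1 h dye loading at 37 C; kinetic reading at 1 sec intervals.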

[14] = cAMP Responsive Elements (CRE) small molecule agonists, cell-based qHTS assay (AID 1963590)
Outline: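 Compound exposure lasted 3 h at 37 C/5% CO2 in CRE-bla HEK 293T cells grown in assay medium with 10% dialyzed FBS and 25 mM HEPES. Reporter signal came from LiveBLAzer B/G FRET substrate, 2 h, room temperature.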

[15] = target: Beta-2 adrenergic receptor (Homo sapiens) (UniProt P07550); test: Adrenergic beta2 receptor (ADRB2) small molecule antagonists, cell-based qHTS assay (AID 1963592); note: series mostly up to about 92 µM; nearly all actives have a fitted effect of over 50% in size
Outline: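 Assay format: CHO-ADRB2 cells, 18-20hr seeding at 37C/5% CO2, then compound plus 1nM isoproterenol agonist mix for 0.5hr RT. Homogeneous time-resolved fluorescence cAMP detection after 1hr, expressed as 665/615 nm ratio.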

[16] = target: D(2) dopamine receptor (Homo sapiens) (UniProt P14416); test: Dopamine D2 receptor (DRD2) small molecule agonists, cell-based qHTS assay (AID 1963594); note: nearly all actives have a fitted effect of over 35% in size
Outline: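 HEK293 cells stably expressing DRD2 were cultured 24 h at 37 C, then given Ro20-1724 (0.1 mM final) and compounds for 10 min at room temperature. NKH477 (200nM) was then added for 30 min. cAMP was read by HTRF.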

[17] = target: D(2) dopamine receptor (Homo sapiens) (UniProt P14416); test: Dopamine D2 receptor (DRD2) small molecule antagonists, cell-based qHTS assay (AID 1963595; active = well fitted inhibition curve with a large enough effect in the signal ratio in the repeat runs, with a control signal flat; the % refers to the signal ratio)
Outline: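 Antagonist mode in DRD2-HEK293 cells: after compound addition with 0.1 mM Ro20-1724, cells received quinpirole (12 nM) and NKH477 (200 nM) for 30 min at room temperature; HTRF cAMP read after 1 h detection.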

[18] = cAMP Responsive Elements (CRE) small molecule antagonists, cell-based qHTS assay (AID 1963591; active = well fitted inhibition curve with a large enough effect in the signal ratio in the repeat runs, not every such curve was filed as active; the % refers to the signal ratio)
Outline: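 Stimulation used NKH477 at a final 0.25 uM for 3 h in compound-treated CRE-bla HEK293T cells, seeded 18 h beforehand. Reporter activity was measured with LiveBLAzer B/G FRET substrate after 2 h at room temperature.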

[19] = target: Beta-2 adrenergic receptor (Homo sapiens) (UniProt P07550); test: Adrenergic beta2 receptor (ADRB2) small molecule agonists, cell-based qHTS assay (AID 1963593);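 note: CHO cells stably overexpressing human ADRB2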
Outline: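 CHO cells stably over-expressing ADRB2 were plated overnight at 37C, then dosed with compounds plus a stimulation mix containing 100uM IBMX and 25uM Ro-20-1724 for 0.5hr at room temperature. cAMP was measured by HTRF competition, 1hr.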

Measured: Potency

D(2) dopamine receptor (Homo sapiens), sequence (P14416 whole entry, looked up): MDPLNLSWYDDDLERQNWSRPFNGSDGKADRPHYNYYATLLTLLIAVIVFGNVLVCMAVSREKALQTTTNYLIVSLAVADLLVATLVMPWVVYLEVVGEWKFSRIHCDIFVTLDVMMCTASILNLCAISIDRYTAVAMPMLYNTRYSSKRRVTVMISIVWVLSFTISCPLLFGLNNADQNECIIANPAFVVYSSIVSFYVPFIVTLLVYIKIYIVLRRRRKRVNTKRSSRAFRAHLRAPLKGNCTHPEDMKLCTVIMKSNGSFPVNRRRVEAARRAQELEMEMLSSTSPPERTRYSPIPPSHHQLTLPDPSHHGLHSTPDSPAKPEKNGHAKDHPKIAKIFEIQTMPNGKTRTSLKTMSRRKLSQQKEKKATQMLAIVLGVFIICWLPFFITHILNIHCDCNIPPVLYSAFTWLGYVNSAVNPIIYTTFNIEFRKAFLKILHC
Beta-2 adrenergic receptor (Homo sapiens), sequence (P07550 whole entry, looked up): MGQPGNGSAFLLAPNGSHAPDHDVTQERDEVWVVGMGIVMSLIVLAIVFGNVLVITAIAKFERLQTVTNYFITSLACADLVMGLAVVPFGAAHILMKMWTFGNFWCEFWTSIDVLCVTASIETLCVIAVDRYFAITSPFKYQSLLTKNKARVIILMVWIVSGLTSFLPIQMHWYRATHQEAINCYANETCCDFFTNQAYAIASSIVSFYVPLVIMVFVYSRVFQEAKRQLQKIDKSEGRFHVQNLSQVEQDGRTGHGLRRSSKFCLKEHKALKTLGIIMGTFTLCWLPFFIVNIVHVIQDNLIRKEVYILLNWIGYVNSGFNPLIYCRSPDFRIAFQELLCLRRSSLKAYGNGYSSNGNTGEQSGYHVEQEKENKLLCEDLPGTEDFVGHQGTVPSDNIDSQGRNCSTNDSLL
5-hydroxytryptamine receptor 2A (Homo sapiens), sequence (P28223 whole entry, looked up): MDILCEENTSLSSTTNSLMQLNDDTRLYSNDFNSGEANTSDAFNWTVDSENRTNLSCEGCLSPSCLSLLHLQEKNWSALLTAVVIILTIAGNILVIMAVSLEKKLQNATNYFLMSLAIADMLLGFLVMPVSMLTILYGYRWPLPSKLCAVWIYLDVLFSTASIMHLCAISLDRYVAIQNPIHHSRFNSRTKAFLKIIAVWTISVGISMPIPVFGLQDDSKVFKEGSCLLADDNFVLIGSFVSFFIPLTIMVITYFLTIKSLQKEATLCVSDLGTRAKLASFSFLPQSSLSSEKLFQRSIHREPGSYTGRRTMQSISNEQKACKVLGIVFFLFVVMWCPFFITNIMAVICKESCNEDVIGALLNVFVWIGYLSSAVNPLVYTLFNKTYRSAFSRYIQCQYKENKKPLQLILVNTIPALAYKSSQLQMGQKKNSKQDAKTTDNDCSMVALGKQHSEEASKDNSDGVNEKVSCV
KiSS-1 receptor (Homo sapiens), sequence (Q969F8 whole entry, looked up): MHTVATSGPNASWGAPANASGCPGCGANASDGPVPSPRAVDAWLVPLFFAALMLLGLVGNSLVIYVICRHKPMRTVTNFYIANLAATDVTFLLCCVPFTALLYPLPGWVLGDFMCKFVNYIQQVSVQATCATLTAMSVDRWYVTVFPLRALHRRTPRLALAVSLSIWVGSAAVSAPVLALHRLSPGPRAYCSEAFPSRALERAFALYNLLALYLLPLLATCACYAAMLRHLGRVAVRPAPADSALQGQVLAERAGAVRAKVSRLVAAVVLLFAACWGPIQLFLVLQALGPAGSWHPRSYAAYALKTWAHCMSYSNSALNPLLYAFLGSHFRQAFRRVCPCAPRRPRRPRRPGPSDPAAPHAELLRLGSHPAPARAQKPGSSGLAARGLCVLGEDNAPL
Muscarinic acetylcholine receptor M1 (Homo sapiens), sequence (P11229 whole entry, looked up): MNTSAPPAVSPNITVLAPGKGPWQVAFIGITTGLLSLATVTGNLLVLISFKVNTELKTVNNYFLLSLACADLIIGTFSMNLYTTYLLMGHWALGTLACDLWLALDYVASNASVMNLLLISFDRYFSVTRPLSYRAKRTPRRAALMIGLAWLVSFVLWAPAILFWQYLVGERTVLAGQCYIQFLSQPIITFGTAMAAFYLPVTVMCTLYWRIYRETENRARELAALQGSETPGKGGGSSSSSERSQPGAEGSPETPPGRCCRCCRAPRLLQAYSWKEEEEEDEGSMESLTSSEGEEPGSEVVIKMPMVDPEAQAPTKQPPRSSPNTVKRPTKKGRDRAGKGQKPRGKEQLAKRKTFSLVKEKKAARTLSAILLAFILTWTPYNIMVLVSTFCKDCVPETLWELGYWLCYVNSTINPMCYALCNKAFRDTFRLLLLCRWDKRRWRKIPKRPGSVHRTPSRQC

C=CC(=O)OC
not listed: [18] | [19]
inactive: all other assays above

CCS(=O)(=O)C(C)(C)S(=O)(=O)CC
not listed: [10] | [12] | [14] | [16] | [19]
inactive: all other assays above

O=C1CC[C@@]2(O)[C@H]3Cc4ccc(O)c5c4[C@@]2(CCN3CC2CC2)[C@H]1O5
not listed: [10] | [11] | [12] | [13]
inactive: all other assays above

CCOC(=O)C(Cl)C(C)=O (centres undefined)
active: [12] 4.26 µM
not listed: [11] | [13] | [19]
inactive: all other assays above

CCC[CH2][Sn]([CH2]CCC)([O]C(C)=O)[O]C(C)=O
active: [1] 0.219 µM
not listed: [14]
inactive: all other assays above

O=[N+]([O-])C(Br)Br
active: [10] 37.6 µM | [11] 55 µM
not listed: [19]
inactive: all other assays above

CC(Cc1ccccc1)NCc1ccccc1Cl (centres undefined)
not listed: [15] | [17] | [19]
inactive: all other assays above

CC(C)Br
not listed: [14] | [19]
inactive: all other assays above

O=C(O)C(Br)CBr (centres undefined)
not listed: [6] | [9] | [18]
inactive: all other assays above

C#CC(O)(C=CCl)CC (centres undefined)
not listed: [8] | [10] | [16]
inactive: all other assays above

CCc1cccc(C)c1N(C(=O)CCl)[C@@H](C)COC
not listed: [6] | [18] | [19]
inactive: all other assays above

O=C(CBr)OCc1ccccc1
not listed: [6] | [7] | [9] | [19]
inactive: all other assays above
